The nature of assay [1]: qHTS of pediatric cancer cell lines to identify multiple opportunities for drug repurposing: Primary screen for SK-N-MC cells (AID 1347093). Also: potency is read from the fitted curve at half-maximal effect. An outline of the steps:
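Metabolically active cells were quantified by ATP-dependent luminescence (CellTiter-Glo, 15 min at room temperature) following 48 h treatment. Cells had been plated at 500-1,000 per well and settled for 5 h beforehand.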

Assay [2] in a line: qHTS of pediatric cancer cell lines to identify multiple opportunities for drug repurposing: Primary screen for BT-37 cells (AID 1347094). Also: series mostly up to about 57 µM. The procedure, abridged:
(§1)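 Cells seeded at 500-1,000 cells/well in growth media, rested 5 hours at 37 degrees C, 5% CO2, then dosed; MIPE compounds at 11-point (from 0.78 nM) and NPC at 8-point (from 0.59 nM) final concentrations. Viability by CellTiter-Glo luminescence after 48 hours.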

Assay [3] in a line: qHTS of pediatric cancer cell lines to identify multiple opportunities for drug repurposing: Primary screen for NB-EBc1 cells (AID 1347095). An outline of the steps:
as §1

Assay [4] is described as follows: qHTS of pediatric cancer cell lines to identify multiple opportunities for drug repurposing: Primary screen for U-2 OS cells (AID 1347096). Also: nearly all actives have a fitted effect of over 50% in size. An outline of the steps:
(§2)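 Cells (500-1,000/well) in growth media were settled 5 h at 37 degrees C, then given compounds for 48 h. Viability was read as CellTiter-Glo luminescence. Primary runs used MIPE at 11 points (0.78 nM-46 µM) and NPC at 8 points (0.59 nM-46 µM); follow-ups used 11 points.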

Assay [5] can be described thus: qHTS of pediatric cancer cell lines to identify multiple opportunities for drug repurposing: Primary screen for Saos-2 cells (AID 1347097). Also: nearly all actives have a fitted effect of over 40% in size. An outline of the steps: as §1
Assay [6] in a line: qHTS of pediatric cancer cell lines to identify multiple opportunities for drug repurposing: Primary screen for SK-N-SH cells (AID 1347098).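 Also: DMSO served as neutral control and bortezomib at 2.3 µM as positive control; nearly all actives have a fitted effect of over 65% in size.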 The procedure, abridged: (§3)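 Cells (500-1,000/well) rested 5 h, then received compounds for 48 h; metabolically active cells were measured by CellTiter-Glo luminescence. Final concentrations spanned up to 46 µM (MIPE, 11-point) or 0.59 nM-46 µM (NPC, 8-point) in primary screens, 11-point in follow-ups.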

A short description of assay [7]: qHTS of pediatric cancer cell lines to identify multiple opportunities for drug repurposing: Primary screen for NB1643 cells (AID 1347099). Also: nearly all actives have a fitted effect of over 50% in size. An outline of the steps:
as §1

A short description of assay [8]: qHTS of pediatric cancer cell lines to identify multiple opportunities for drug repurposing: Primary screen for LAN-5 cells (AID 1347100). The procedure, abridged:
as §2

A short description of assay [9]: qHTS of pediatric cancer cell lines to identify multiple opportunities for drug repurposing: Primary screen for Rh18 cells (AID 1347102). Also: nearly all actives have a fitted effect of over 65% in size. An outline of the steps: as §2
A short description of assay [10]: qHTS of pediatric cancer cell lines to identify multiple opportunities for drug repurposing: Primary screen for BT-12 cells (AID 1347101). Also: nearly all actives have a fitted effect of over 25% in size. An outline of the steps: as §3

24 compounds from PubChem BioAssay (NCATS) can be followed below.

Structures are written as SMILES. Records with an inconclusive call do not appear. Activity calls are given as the source filed them. Calls follow the shape of the dose curve; as a rule, active = well fitted curve in the direction sought with a large enough effect; inconclusive = small, poorly fitted or top-dose-only effect, or another doubt; inactive = no such curve, though single readings can be large; an effect the other way counts as inactive or inconclusive.

As to `Nc1c(NC/C=C\COc2cc(CN3CCCCC3)ccn2)c(=O)c1=O`, the Potency result in [1], in [2], in [3], in assay [4], in [5] and in assay [6] was “inactive” throughout. For the same compound, the Potency result in assay [7], in assay [8] and in [9] was “inactive” throughout.

As to `O=C1CC(c2ccc(Cl)cc2)CC(=O)N1`, the Potency result in [1], in assay [2], in [3], in assay [4], in assay [5] and in [6] was “inactive” throughout. Moreover, the Potency entry in assay [8] and in assay [10] was “inactive” in each case.

For `CCN1CCN(C(=O)N[C@@H](C(=O)N[C@@H]2C(=O)N3[C@@H]2SC(C)(C)[C@H]3C(=O)O)c2ccccc2)C(=O)C1=O`, the Potency result in assay [1], in assay [2], in assay [3], in [4], in assay [5] and in [6] was “inactive” throughout. Besides, the Potency entry in assay [8], in [10] and in [9] was “inactive” each time.

For the compound `CC[N+]1(CC)CCC(=C(c2ccccc2)c2ccccc2)C1C` (stereo not given), the Potency in assay [1] was 18.8 µM (active). Moreover, the Potency entry in assay [2], in assay [3], in [4], in assay [5], in [6] and in assay [7] was “inactive” throughout. Also, the Potency entry in assay [8] and in assay [9] was “inactive” each time.

For `CC(=O)O[C@@H]1CC2C3CCc4cc(OC(=O)c5ccccc5)ccc4C3CCC2(C)[C@H]1OC(C)=O` (stereo not given in full), the Potency result in assay [1], in [2], in assay [3], in assay [4], in assay [5] and in [6] was “inactive” throughout. Moreover, the Potency result in assay [7], in assay [8] and in [9] was “inactive” throughout.

Take `O=C1NC(c2ccccc2)(c2ccccc2)C(=O)N1COP(=O)(O)O`: the Potency result in [1], in assay [2], in assay [3], in assay [4], in assay [5] and in [6] was “inactive” in each case. Moreover, the Potency result in assay [7], in [8] and in [9] was “inactive” each time.

`O=C1c2ccccc2CCc2ccccc21`: the Potency entry in assay [1], in assay [2], in [3], in assay [4], in assay [5] and in assay [6] was “inactive” each time. The Potency entry in assay [8], in assay [10] and in assay [9] was “inactive” in each case.

In the case of `O=C(O)Cn1c(=O)n(Cc2ccc(Br)cc2F)c(=O)c2ccc(Cl)cc21`, the Potency entry in assay [1], in assay [2], in [3], in assay [4], in [5] and in assay [6] was “inactive” each time. In addition, the Potency entry in assay [8], in assay [10] and in [9] was “inactive” in each case.

In the case of `Cc1ncc(CO)c(CO)c1O`, the Potency entry in assay [1], in assay [2], in assay [3], in assay [4], in assay [5] and in [6] was “inactive” each time. Moreover, the Potency result in assay [8], in [10] and in assay [9] was “inactive” in each case.

Regarding `O=C(Oc1ccccc1)c1ccccc1O`, the Potency entry in [1], in assay [2], in assay [3], in assay [4], in assay [5] and in assay [6] was “inactive” in each case. The Potency entry in [8], in assay [10] and in assay [9] was “inactive” throughout.

`CN1CCN(N)CC1`: the Potency result in assay [1], in assay [2], in assay [3], in assay [4], in assay [6] and in assay [7] was “inactive” throughout. Besides, the Potency entry in assay [8] and in assay [10] was “inactive” each time.

As to `CCOc1ccccc1OCC1CNCCO1` (stereo not given), the Potency entry in assay [1], in [2], in [3], in assay [4], in assay [6] and in assay [7] was “inactive” in each case. Also, the Potency result in [8], in [10] and in assay [9] was “inactive” each time.

On to `COc1cc(C(=O)OC(COCCC(C)C)CN2CCOCC2)cc(OC)c1OC` (stereo not given), for which the Potency entry in [1], in assay [2], in [3], in [4], in assay [5] and in assay [7] was “inactive” throughout. For the same compound, the Potency entry in [8], in assay [10] and in assay [9] was “inactive” throughout.

Take `CCCC(=O)O[C@]1(C(=O)CC)CC[C@H]2[C@@H]3CCC4=CC(=O)CC[C@]4(C)[C@H]3[C@@H](O)C[C@@]21C`: the Potency in assay [1] is 33.5 µM (active). Moreover, the Potency result in [2], in assay [3], in [4], in assay [6], in assay [7] and in assay [8] was “inactive” in each case. The Potency entry in assay [10] and in assay [9] was “inactive” in each case.

As for `O=C(Oc1ccccc1)c1cccc(C(=O)Oc2ccccc2)c1`, the Potency entry in [1], in assay [2], in assay [3], in assay [4], in assay [5] and in assay [6] was “inactive” throughout. The Potency result in assay [8] and in assay [9] was “inactive” each time.

For `COC(=O)c1ccc(NC(C)=O)cc1OC`, the Potency entry in assay [1], in [2], in [3], in [4], in assay [6] and in assay [7] was “inactive” throughout. Moreover, the Potency entry in assay [8], in assay [10] and in assay [9] was “inactive” throughout.

For the compound `CC(=O)O[C@H]1CC[C@@]2(C)C(=CC[C@@H]3[C@@H]2CC[C@]2(C)C(C(C)=O)=CC[C@@H]32)C1`, the Potency entry in assay [1], in assay [2], in assay [3], in [4], in [6] and in assay [7] was “inactive” in each case. Moreover, the Potency result in assay [8], in assay [10] and in [9] was “inactive” each time.

For `Nc1ccc(C(=O)N2CC3CC(CN(Cc4ccccc4)C3)C2)cc1`, the Potency result in assay [1], in assay [2], in [3], in [4], in assay [6] and in assay [7] was “inactive” throughout. In addition, the Potency entry in assay [8], in assay [10] and in assay [9] was “inactive” throughout.

Consider `C1N2CN3CN1CN(C2)C3`, for which the Potency entry in assay [1], in [2], in assay [3], in assay [4], in assay [5] and in [7] was “inactive” throughout. The Potency result in assay [8], in [10] and in assay [9] was “inactive” each time.

In the case of `COCCOCC(OC)OC`, the Potency entry in assay [1], in [2], in assay [3], in assay [4], in assay [6] and in assay [7] was “inactive” in each case. For the same compound, the Potency entry in [8], in assay [10] and in [9] was “inactive” each time.

With `CCN(CC)CC(=O)Oc1ccc(NC(C)=O)cc1`, the Potency entry in assay [1], in assay [2], in assay [3], in assay [4], in assay [6] and in assay [7] was “inactive” in each case. For the same compound, the Potency result in assay [8], in assay [10] and in [9] was “inactive” each time.

For the compound `CC(=O)O[C@@H]1C(=O)O[C@@H]2[C@H]1OC(=O)[C@@H]2OC(C)=O`, the Potency in [1] is 3.76 µM (active). Further, the Potency entry in [2], in [3], in assay [4], in [5], in assay [6] and in assay [10] was “inactive” each time. Also, in assay [9], the Potency result is “inactive”.

On to `Oc1cccc2[nH]ccc12`, for which the Potency entry in assay [1], in assay [2], in assay [3], in assay [4], in assay [5] and in [8] was “inactive” in each case. The Potency result in assay [10] and in assay [9] was “inactive” throughout.

With `CC(C)C[C@@H]1[C@H](c2ccccc2)OC(=O)N1CCCN1CCCCCC1`, the Potency entry in assay [1], in [2], in assay [3], in assay [4], in assay [5] and in [6] was “inactive” in each case. Moreover, the Potency entry in assay [8] and in assay [9] was “inactive” in each case.
